# Screens deposited in PubChem by National Center for Advancing Translational Sciences (NCATS).
# Rows were chosen to be rich in hits. Some 2.4% of all compounds tested hit in one or more screens of this group.
# POLB inh: blocks human DNA polymerase beta activity. P06746. Pol beta primer extension/strand displacement, fluorescence kinetic. Potency, µM (doses to about 114 µM), without a hit: top-dose activity change, negative = inhibition, hits mostly inhibitors. 340,000 compounds, 1.3% hits. AID 485314; further: on the % scale 0 is the no-effect control and ±100 the full control effect
#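 Pol beta (10 nM) was preincubated with compound for 15 min at room temperature. The reaction was then started with 50 nM substrate and read immediately and after a further 10 min at room temperature.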
# FEN1 inhibitor: blocks human flap endonuclease 1 | Recombinant FEN1 flap cleavage, fluorescence, 15 min | Potency, µM (titrated, usually from 114 µM), for the others: at the highest dose activity change, negative = inhibition, usual class: inhibitors | 390,000 compounds, 0.35% hits; further: on the % scale 0 is the no-effect control and ±100 the full control effect; nearly all actives have a fitted effect of over 65% in size
#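 Reaction started by adding substrate (50 nM final) to 10 nM enzyme after 15 min room-temperature compound preincubation. Reads at 0 and 15 min, with data normalized and fitted to a four-parameter Hill equation.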
# TDP1 inh: inhibitors of human tyrosyl-DNA phosphodiesterase TDP1 | Potency, µM (titrated, usually from 130 µM), for the others: at the highest dose activity change, negative = inhibition, usual class: inhibitors | Q9NUW8 | recombinant TDP1, AlphaScreen DNA substrate cleavage | 350,000 compounds, 0.28% hits; further: on the % scale 0 is the no-effect control and ±100 the full control effect; nearly all actives have a fitted effect of over 40% in size
#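 Enzyme-compound mixtures sat 15 min at room temperature, followed by a 5 min reaction with 15 nM final substrate and 10 min with AlphaScreen beads. Recombinant human Tdp1 was used at 1 nM final.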
# POLI inh: DNA polymerase iota (human) inhibition; Pol iota fluorescent replication assay, 10 min; Potency, µM (highest dose often 115 µM), inactives show at the highest dose activity, negative = inhibition, hits mostly inhibitors; 390,000 compounds, 1% hits; AID 588590
# Target sequence (Q9UNA4 whole entry, looked up): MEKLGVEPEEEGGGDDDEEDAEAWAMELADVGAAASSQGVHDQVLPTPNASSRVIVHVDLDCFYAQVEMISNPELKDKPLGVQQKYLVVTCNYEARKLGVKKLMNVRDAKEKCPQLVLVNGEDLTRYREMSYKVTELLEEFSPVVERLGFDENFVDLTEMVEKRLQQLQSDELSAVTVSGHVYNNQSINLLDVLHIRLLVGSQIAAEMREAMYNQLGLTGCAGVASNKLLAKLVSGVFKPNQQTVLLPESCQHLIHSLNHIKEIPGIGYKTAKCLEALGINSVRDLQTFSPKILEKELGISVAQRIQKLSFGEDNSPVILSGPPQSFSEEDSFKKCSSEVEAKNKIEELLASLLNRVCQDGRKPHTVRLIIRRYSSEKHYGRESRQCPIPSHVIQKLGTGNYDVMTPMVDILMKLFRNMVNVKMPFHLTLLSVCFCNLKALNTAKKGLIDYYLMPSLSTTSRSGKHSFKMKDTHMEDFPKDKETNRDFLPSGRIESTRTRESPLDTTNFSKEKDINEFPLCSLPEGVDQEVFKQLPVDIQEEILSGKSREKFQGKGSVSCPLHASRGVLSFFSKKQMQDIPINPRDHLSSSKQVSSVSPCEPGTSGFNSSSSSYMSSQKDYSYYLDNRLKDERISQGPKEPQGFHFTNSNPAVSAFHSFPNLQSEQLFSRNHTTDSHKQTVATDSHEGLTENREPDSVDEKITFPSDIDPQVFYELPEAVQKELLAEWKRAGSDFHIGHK
#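 Fluorescent replication assay read twice, at 0 min and 10 min after adding 50 nM (final) substrate. Enzyme (10 nM) and compounds were first incubated 15 min at room temperature; enzyme-free buffer wells were negative controls.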
# Pol kappa inh-1: blocks human DNA polymerase kappa activity; 400,000 compounds, 0.53% hits; Q9UBT6; Potency, µM (series often up to 107 µM), inactives show at the highest dose activity, negative = inhibition, actives largely listed as inhibitors; AID 588579; purified Pol kappa, fluorescent DNA synthesis assay, 10 min; further: on the % scale 0 is the no-effect control and ±100 the full control effect
#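 Kinetic fluorescence readout at 0 and 10 min followed reaction start with substrate at 50 nM final. Beforehand, enzyme (10 nM Pol kappa) stood 15 min with compound at room temperature; buffer-only wells were negative controls.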
# Pol eta inh-1: blocks human DNA polymerase eta activity; Potency, µM (top dose mostly 114 µM), inactives show at the highest dose activity change, negative = inhibition, actives largely listed as inhibitors; recombinant Pol eta, fluorescent DNA replication assay; Q9Y253; AID 588591; 390,000 compounds, 1.2% hits; further: on the % scale 0 is the no-effect control and ±100 the full control effect
#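 Fluorescent replication assay: 50 nM final substrate added after a 15 min room-temperature compound preincubation with 10 nM enzyme. Signal taken at 0 min and again at 10 min.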
# PGK validate: blocks T. brucei phosphoglycerate kinase | shares compounds with Pol kappa inh-1 | AID 686980 | Potency, µM (series often up to 57.5 µM), for inactives: top-dose activity change, negative = inhibition, hits mostly inhibitors | TbPGK coupled GAPDH assay, Kinase-Glo luminescence | 500 compounds, 79% hits; further: on the % scale 0 is the no-effect control and ±100 the full control effect; nearly all actives have a fitted effect of over 65% in size
# POLI cherry-pick: Confirm cherry-picked inhibitors of human polymerase iota; 1,500 compounds, 77% hits; Potency, µM, hits mostly inhibitors; AID 720496; shares compounds with Pol kappa inh-1; Pol iota primer extension, TAMRA/BHQ fluorescence
# Pol kappa inh-2: Pol kappa (human) inhibition, cherry-pick confirmation; shares compounds with Pol eta inh-1; purified Pol-kappa, fluorescent strand-displacement substrate; Potency, µM, most hits filed as inhibitors; 920 compounds, 76% hits; AID 720501
# Pol eta inh-2: Pol eta (human) inhibition, cherry-pick confirmation; shares compounds with Pol eta inh-1; Pol eta primer extension, TAMRA/BHQ fluorescence, 10 min; Potency, µM, hits mostly inhibitors; 2,600 compounds, 64% hits
# * hit, by the source's call; ? = inconclusive; · = no result given; [ ] = remark or other dose. The call rests on the fitted dose curve; in most records, active means well fitted curve in the direction sought with a large enough effect; inconclusive means small, poorly fitted or top-dose-only effect, or another doubt; inactive means no such curve, though single readings can be large; an effect the other way counts as inactive or inconclusive. Potency means the concentration at half of the fitted maximal effect.
SMILES,POLB inh,FEN1 inhibitor,TDP1 inh,POLI inh,Pol kappa inh-1,Pol eta inh-1,others
CCOc1cc(Cn2c(-c3ccc(O)c(OCC)c3)nc3ccccc32)ccc1O,0%,-6%,10%,17%,-3%[60.1 µM],-10%,
O=C(CN1C(=O)N/C(=C\c2cccn2-c2cccc(C(=O)O)c2)C1=O)Nc1cccc(Cl)c1,·,·,·,·,·,·,Pol kappa inh-2=?
Cc1cc(OCC(=O)Nc2ccc(N3CCN(C(=O)c4ccco4)CC3)cc2)cc(C)c1Cl,?,?,-3%,?,-3%,79µM*,POLI cherry-pick=53*;Pol eta inh-2=?
Cc1ccc(CCNC(=O)CCCn2c(=O)c3ccccc3n(Cc3ccccc3C#N)c2=O)cc1,0%,18%,0%,8%,-8%,-19%,
CC(=O)c1ccc(-c2ccc(/C=C(/Sc3n[nH]c(C)n3)C(=O)O)o2)cc1,?,50µM*,-8%,?,?,40µM*,POLI cherry-pick=47*
Cc1cccc(C)c1-n1cccc1/C=C1\SC(=S)N(c2cccc(C(=O)O)c2)C1=O,40µM*,?,-3%,?,-16%,?,POLI cherry-pick=?;Pol kappa inh-2=60*;Pol eta inh-2=?
CCOc1ccc(C(c2c(O)cc(C)n(Cc3ccco3)c2=O)N2CCN(c3ccccc3)CC2)cc1 (stereo not given),-1%,-8%,8%,2%,-2%[60.1 µM],-14%,
Cc1ccc(C(=O)OCC(=O)NCCc2ccc(S(N)(=O)=O)cc2)o1,·,-4%,-10%,-13%,-33%,?,
CC(=O)c1ccc(N2CCN(c3nc4c(S(=O)(=O)c5ccc(C)c(C)c5)nnn4c4ccc(Cl)cc34)CC2)cc1,16%,-8%,2%,33%,14%,-6%,
O=C(NCc1ccco1)c1ccc([N+](=O)[O-])o1,13µM*,-19%,·,10µM*,?,40µM*,POLI cherry-pick=42*;Pol eta inh-2=54*
CS(=O)(=O)N1N=C(c2ccco2)CC1c1ccco1 (stereo not given),?,6%,·,?,79µM*,22µM*,POLI cherry-pick=53*;Pol kappa inh-2=19*;Pol eta inh-2=30*
CCCCCCCCN1[C@@H](CC(=O)O)c2cc(C(F)(F)F)ccc2S1(=O)=O,·,-6%,·,?,-18%,-2%,
COc1cc2c(s1)c1cnn(Cc3ccccc3F)c(=O)c1n2C,·,·,0%,·,·,·,
Cc1cc(/C=C2\SC(=S)NC2=O)c(C)n1C,40µM*,?,-2%,?,79µM*,28µM*,POLI cherry-pick=67*;Pol kappa inh-2=17*;Pol eta inh-2=38*
O=C(NCCS(=O)(=O)N1CCN(c2ccccc2)CC1)C1CCCC1,·,6%,-3%,-15%,-10%,-8%,
N=C1S/C(=C\c2ccc(-c3ccccc3C(=O)O)o2)C(=O)N1c1ccc2c(c1)OCO2,25µM*,?,-8%,13µM*,79µM*,20µM*,POLI cherry-pick=67*;Pol kappa inh-2=19*;Pol eta inh-2=43*
CC1CCN(S(=O)(=O)c2ccc3c(c2)CCN3C(=O)Nc2cccc(Br)c2)CC1,38%,2%,-3%,38%,16%,·,
CC(C)c1ccc(NC(=O)CC2NCCNC2=O)cc1 (stereo not given),26%,-3%,-5%,3%,7%,6%,
NN=C1c2ccccc2C(=O)C1C(=O)C(c1ccccc1)c1ccccc1 (stereo not given),·,?,·,40µM*,22µM*,?,POLI cherry-pick=75*;Pol kappa inh-2=17*;Pol eta inh-2=85*
CCOC(=O)C1(NC(=O)C2(NC(=O)CN3C(=O)c4ccccc4C3=O)CCCC2)CCCC1,·,6%,·,89%,-7%,13%,
NS(=O)(=O)c1ccc(NCc2ccccc2OCc2ccccc2F)cc1,-7%,-18%,4%,9%,-10%,-21%,
O=C(Nc1ccc(S(=O)(=O)Nc2ncccn2)cc1)c1ccc(N2CCCC2=O)cc1,?,-5%,·,?,-45%,45µM*,POLI cherry-pick=?;Pol eta inh-2=?
O=C1c2ccccc2C(=O)N1Cc1ccncc1,·,·,1%,·,·,·,
O=C(/C=C\c1ccccc1)c1ccccc1O,·,·,10%[21 µM],·,·,·,
CC(=O)Nc1ccc(SCC(=O)Nc2sccc2C#N)cc1,-9%,-4%,-2%,79%,-10%,-15%,
SMILES,POLB inh,FEN1 inhibitor,TDP1 inh,POLI inh,Pol kappa inh-1,Pol eta inh-1,others
COc1ccc(-n2nc(C(=O)NCC(=O)Nc3ccccn3)c3ccccc3c2=O)cc1Cl,?,-15%,6%,1%,-14%,10µM*,POLI cherry-pick=15*;Pol eta inh-2=?
COc1ccc([C@]23Cc4c(ccc5ccccc45)C(O2)C2=C(CCCC2=O)O3)cc1,-2%[22.9 µM],·,·,·,·,·,
C=CCn1c(C)cc(C(=O)Cn2ncc(Cl)c(Cl)c2=O)c1C,11µM*,-12%,-3%,20µM*,?,28µM*,POLI cherry-pick=?;Pol eta inh-2=76*
COC(=O)CCc1sc(Nc2ccc(OC)cc2)nc1-c1ccc(OC)cc1,2%,-18%,12%,-7%,-22%,-21%,
CCOc1ccc(-c2ccc(SC)nn2)cc1,13%,6%,4%,133%,-7%,-16%,PGK validate=8.2µM*
CC(NC(=O)c1ccc2c(c1)sc1nc(-c3ccc(F)cc3)cn12)C12CC3CC(CC(C3)C1)C2 (stereo not given),8%,5%,4%,25%,6%,-10%,
Cc1ccccc1C(=O)NC(CC(C)C)C(=O)OCc1cc(=O)n2cc(Br)ccc2n1 (stereo not given),47%,1%,3%,-1%,-22%,-15%,
COc1c(O)c(=O)n2c3ccccc3c3ccnc1c32,·,11µM*,·,?,-14%,-26%,POLI cherry-pick=4.7*
O=C1/C(=C\c2cccc([N+](=O)[O-])c2O)SC(=S)N1Cc1ccccc1,35µM*,?,·,?,-32%,79µM*,Pol eta inh-2=?
O=C(C1COc2ccccc2O1)N1CCc2ccccc21 (stereo not given),32µM*,0%,·,45µM*,?,79µM*,POLI cherry-pick=75*;Pol eta inh-2=?
